From PubChem BioAssay (NCATS)
Records with an inconclusive call do not appear. Values without a mark were called inactive. The source made the active and inactive calls. Calls come from the whole dose curve; as a rule, active = well fitted inhibition curve with a large enough effect; inconclusive = small, poorly fitted or top-dose-only effect; inactive = flat fitted curve, though single readings scatter.

Assay: P-glycoprotein substrates identified in KB-8-5-11 adenocarcinoma cell line, qHTS therapeutic library screen (AID 1346987); note: nearly all actives have a fitted effect of over 65% in size
Conditions: KB-8-5-11 (P-gp overexpressing) viability, CellTiter-Glo, 72 h; series mostly up to 44.5 µM; activity change, negative = cytotoxicity: at the top concentration
In short: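 P-gp-mediated resistance screen: KB-8-5-11 cells treated 72 h with compounds in dose-response. CellTiter-Glo viability.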
% is set by controls: 0 for no effect and ±100 for the full control effect; potency is the fitted concentration of half-maximal effect.

SMILES	activity change, negative = cytotoxicity	outcome	Potency
C=C1CCC2C(C)(C(=O)O)CCCC2(C)C1CCC(C)CC(=O)O (centres undefined)	-3.83%		
C=C1CCC[C@]2(C)CC[C@@H](C(=C)C(=O)O)[C@H](O)[C@@H]12		inactive	
O=C(O)Cc1ccc2oc(-c3ccc(NC(=O)/C=C/c4ccc(Br)cc4)c(F)c3)nc2c1	-7.12%		
C[C@]12C=C[C@@]3(CCC4[C@](C)(CO)CCC[C@@]4(C)C3CC1)C2 (some centres undefined)	6.2%		
CCc1cccc(CC)c1NC(=O)c1nn(C)c2c1CCc1cnc(Nc3ccc(C(=O)NC4CCN(C)CC4)cc3OC(F)(F)F)nc1-2			3.55 µM (active)
C=C1C(OC(C)=O)CCC2(C)CC3(OC)OC(=O)C(C)=C3CC12 (centres undefined)	-0.886%		
Cc1cc(-c2cc(O)ccc2Cl)cc2nnc(Nc3ccc(OCCN4CCCC4)cc3)nc12			4.61 µM (active)
COc1cc2c(cc1OC)[C@@H]1[C@H](O)[C@@H](OC)C=C3CCN(C2)[C@H]31			5.7 µM (active)
Cc1cccc(Oc2cnc(=O)[nH]c2)c1	5.81%		
COC(=O)c1ccccc1O[C@@H]1O[C@H](CO)[C@@H](O)[C@H](O)[C@H]1O[C@@H]1O[C@@H](C)[C@H](O)[C@@H](O)[C@H]1O		inactive [at 17.3 µM]	
CN(C)CCn1cc(S(=O)(=O)c2cccc(F)c2)c2cccnc21	-17.9%		
COC(=O)C[C@H]1C(C)(C)[C@H](OC(=O)C(C)C)[C@@]2(O)C(=O)[C@]1(C)C1CC[C@]3(C)C(CC(=O)O[C@H]3c3ccoc3)[C@]13O[C@@H]32 (some centres undefined)		inactive [at 17.3 µM]	
C=C(C(=O)O)C1CCC2(C)CCC(O)C(=C)C2C1 (centres undefined)	9.57%		
C/C=C/C=C/[C@@H]1O[C@](O)([C@H](CC)C(=O)NC/C=C/C=C(\C)[C@@H](OC)[C@@H](C)C2OC(/C=C/C=C/C=C(\C)C(=O)c3c(O)cc[nH]c3=O)[C@H](O)[C@@H]2O)[C@H](O)[C@H](O)C1(C)C (some centres undefined)	0.348% [at 17.3 µM]		
